Assay results from the supplement of paper PMC13380429.

Test system: Vero E6 infected with SARS-CoV-2
Assay: inhibition of SARS-CoV-2 cytopathic effect; higher = more antiviral protection, active = above 15
Settings: 48 h

Measured: inhibition of SARS-CoV-2 cytopathic effect

COc1cccc(CCc2ccccc2OCC[C@@H]2C[C@@H](O)CN2C)c1
inactive: 1 nM 2.39% | 8.33 nM 4.9% | 100 nM 14.7% | 833.33 nM -9.02% | 10000 nM -0.59%

CC(C)[C@H](C(=O)Nc1ccc(C(=O)NO)cc1)c1ccccc1
inactive: 1 nM 3.84% | 8.33 nM 0.31% | 100 nM -0.75% | 833.33 nM 1.02% | 10000 nM 0.89%

CCN1C[C@]2(OC(=O)c3ccccc3NC(C)=O)CC[C@H](OC)[C@@]34[C@@H]2C[C@@H]([C@@H]13)[C@@]1(O)C[C@H](OC)[C@H]2C[C@@H]4[C@]1(O)[C@H]2OC [lappaconite]
inactive: 1 nM 6.58% | 8.33 nM 2.61% | 100 nM 1.75% | 833.33 nM 0.15% | 10000 nM 0.28%

NC(=S)N/N=C/c1coc2ccccc2c1=O.[Cl][Cu][Cl]
inactive: 1 nM 0.84% | 8.33 nM -0.38% | 100 nM 1.98% | 833.33 nM -0.55% | 10000 nM 2.4%

C[C@@H]1C[C@H]2[C@@H]3CCC4=CC(=O)C=C[C@]4(C)[C@@]3(F)[C@@H](O)C[C@]2(C)[C@@]1(O)C(=O)COP(=O)(O)O
inactive: 1 nM -1.27% | 8.33 nM 0.18% | 100 nM -1.45% | 833.33 nM -3.81% | 10000 nM 0.77%

CC(=O)/N=c1/[nH]c(C)c(-c2ccc(Cl)c(S(=O)(=O)NCCO)c2)s1
inactive: 1 nM 0.03% | 8.33 nM -0.02% | 100 nM 1.03% | 833.33 nM 1.81% | 10000 nM 2.47%

CN(C)CCN1C(=O)c2cccc3cc(N)cc(c23)C1=O [amonafide]
inactive: 1 nM 4.04% | 8.33 nM 2.14% | 100 nM 1.57% | 833.33 nM 3.27% | 10000 nM -6.16%

CCOc1cccc(NC(=O)c2ccc(N3CCCC3)c(C(F)(F)F)c2)c1
inactive: 1 nM 0.59% | 8.33 nM -0.15% | 100 nM -0.42% | 833.33 nM -1.65% | 10000 nM -2.63%

CCOC(=O)Nc1ccc2c(c1)N(C(=O)CN(C)C)c1ccccc1CC2 [tiracizine]
inactive: 1 nM 3.29% | 8.33 nM -0.87% | 100 nM -0.27% | 833.33 nM 1.89% | 10000 nM 0.68%

CCCC1(CCC)CCC2(CCN(CCCN(CC)CC)C2)CC1 [atiprimod]
inactive: 1 nM -0.73% | 8.33 nM 0.69% | 100 nM 0.76% | 833.33 nM -4.7% | 10000 nM -26.6%

OC[C@@H](O)[C@@H](O)[C@H](O)[C@@H](O)CO [sorbitol]
inactive: 1 nM 0.49% | 8.33 nM -0.64% | 100 nM -0.23% | 833.33 nM 1.86% | 10000 nM 1.46%

Cc1ccc(Cl)c(OC[C@H](O)CNC(C)C)c1 [1-(2-chloro-5-methylphenoxy)-3-(isopropylamino)-2-propanol]
inactive: 1 nM 0.19% | 8.33 nM -0.3% | 100 nM -0.68% | 833.33 nM 0.3% | 10000 nM -2.47%

NC(=O)c1ccc(N(C(N)=O)c2c(F)cccc2F)nc1-c1ccc(F)cc1F
inactive: 1 nM -0.41% | 8.33 nM -1.25% | 100 nM -4.38% | 833.33 nM -0.33% | 10000 nM -1.52%

O=C1NC(c2cccc([N+](=O)[O-])c2)=CCN1c1ccccc1O [icilin]
inactive: 1 nM -1.18% | 8.33 nM 2.89% | 100 nM 1.15% | 833.33 nM 0.66% | 10000 nM 0.77%

CC(=O)[C@H]1CC[C@H]2[C@@H]3CC[C@H]4C[C@H](O)CC[C@]4(C)[C@H]3CC[C@]12C [allopregnanolone]
inactive: 1 nM 0.625% | 8.33 nM 0.465% | 100 nM -0.195% | 833.33 nM 0.8% | 10000 nM -0.82%

O=c1c(O)c(-c2ccc(O)c(O)c2)oc2cc(O)cc(O)c12 [quercetin]
inactive: 1 nM 1.33% | 8.33 nM 0.85% | 100 nM 0.21% | 833.33 nM 1.78% | 10000 nM 3.03%

CCCCCCCCCCCCCC(=O)[O-].CCCCCCCCCCCCCC(=O)[O-].N[C@@H]1CCCC[C@H]1N.[Pt+2] [miriplatin]
inactive: 1 nM -0.38% | 8.33 nM -0.15% | 100 nM 0.5% | 833.33 nM -1% | 10000 nM -1.94%

CC(C)/N=c1\cc2n(-c3ccc(Cl)cc3)c3ccccc3nc-2cc1Nc1ccc(Cl)cc1 [clofazimine]
inactive: 1 nM -2.49% | 8.33 nM 0.21% | 100 nM -2.66% | 833.33 nM 6.27% | 10000 nM -0.63%

COC(=O)C1=C(C)NC(C)=C(C(=O)OC(C)C)[C@@H]1c1cccc2nonc12 [isradipine]
inactive: 1 nM 0.75% | 8.33 nM 2.79% | 100 nM 1.21% | 833.33 nM 2.05% | 10000 nM 1.88%

Cc1c(C(=O)NN2CCCCC2)nn(-c2ccc(Cl)cc2Cl)c1-c1ccc(I)cc1
inactive: 1 nM 0.54% | 8.33 nM -3.71% | 100 nM 3.18% | 833.33 nM 1.67% | 10000 nM 2.28%

O=C(Nc1ccc(-c2ccncc2)cc1)N[C@H](CO)c1ccccc1
inactive: 1 nM -3.49% | 8.33 nM 2.37% | 100 nM -1.14% | 833.33 nM -0.94% | 10000 nM -7.89%

CCCCOc1c(C(=O)c2c(F)cc(C)cc2F)c[nH]c2nncc1-2
inactive: 1 nM 0.56% | 8.33 nM -0.26% | 100 nM 0.08% | 833.33 nM -0.55% | 10000 nM -3.38%

Nc1nc(N)c2nc(-c3ccccc3)c(N)nc2n1 [triamterene]
inactive: 1 nM 0.51% | 8.33 nM 2.72% | 100 nM 4.04% | 833.33 nM 0.17% | 10000 nM -2.92%

Cc1c(NC(=O)OC[C@@H]2COCCN2)cn2ncnc(Nc3ccc4c(cnn4Cc4cccc(F)c4)c3)c12
inactive: 1 nM 0.31% | 8.33 nM -2.14% | 100 nM -2.74% | 833.33 nM -8.47% | 10000 nM -10.8%

CC(C)(Oc1ccc(CCNC(=O)c2ccc(Cl)cc2)cc1)C(=O)O [bezafibrate]
inactive: 1 nM -1.42% | 8.33 nM 0.91% | 100 nM -1.38% | 833.33 nM 0.02% | 10000 nM -0.38%

O=C(O)c1ccc(NC(=O)[C@H](Cc2ccc(O)cc2)NC(=O)c2ccccc2)cc1 [bentiromide]
inactive: 1 nM -1.4% | 8.33 nM 0.94% | 100 nM -1.51% | 833.33 nM -0.68% | 10000 nM 0.39%

O=[N+]([O-])c1cccc2c(Br)n[nH]c12 [3-bromo-7-nitroindazole]
inactive: 1 nM 0.35% | 8.33 nM 2.23% | 100 nM 0.07% | 833.33 nM -3.48% | 10000 nM -0.25%

Cc1nc2c(c(=O)[nH]1)CSCC2
inactive: 1 nM 1.12% | 8.33 nM -1.82% | 100 nM 0.46% | 833.33 nM 0.11% | 10000 nM 4.1%

COc1ccc2c(c1)c(CC(=O)N1CCOCC1)c(C)n2C(=O)c1ccc(Cl)cc1
inactive: 1 nM 0.39% | 8.33 nM -0.48% | 100 nM 1.8% | 833.33 nM -0.58% | 10000 nM -0.85%

CCC1=C[C@@H]2CN(C1)Cc1c([nH]c3ccccc13)[C@@](C(=O)OC)(c1cc3c(cc1OC)N(C)[C@H]1[C@@](O)(C(=O)OC)[C@H](OC(C)=O)[C@]4(CC)C=CCN5CC[C@]31[C@@H]54)C2 [vinorelbine]
inactive: 1 nM -1.63% | 8.33 nM -1.57% | 100 nM -1.35% | 833.33 nM -2.48% | 10000 nM -3.81%

CC(=O)O[C@H]1CC[C@@]2(C)C(=CC[C@@H]3[C@@H]2CC[C@]2(C)C(=O)CC[C@@H]32)C1 [prasterone-acetate]
inactive: 1 nM -0.78% | 8.33 nM 2.86% | 100 nM 3.18% | 833.33 nM 4.82% | 10000 nM -2.88%

C[C@@H](O)[C@H](N)C(=O)N1CCC[C@H]1C(=O)N1CCC[C@H]1C(=O)N[C@H](C(N)=O)[C@@H](C)O [rapastinel]
inactive: 1 nM -2.84% | 8.33 nM -5.74% | 100 nM 0.55% | 833.33 nM -1.01% | 10000 nM -0.06%

CC(C(=O)O)c1ccc2c(c1)CC(=O)c1ccccc1S2 (stereo not given) [zaltoprofen]
inactive: 1 nM 1.83% | 8.33 nM 2.8% | 100 nM 3.97% | 833.33 nM 0.28% | 10000 nM 1.17%

CC(SC(=O)c1cccs1)C(=O)NCC(=O)O (stereo not given) [stepronin]
inactive: 1 nM 2.01% | 8.33 nM -0.48% | 100 nM 1.48% | 833.33 nM 0.5% | 10000 nM -1.74%

O=c1ccc2ccccc2o1 [coumarin]
inactive: 1 nM -0.97% | 8.33 nM -0.94% | 100 nM -1.66% | 833.33 nM 1.9% | 10000 nM -0.9%

CCCCCCN(CCCCCC)C(=O)Cc1c(-c2ccc(F)cc2)[nH]c2ccccc12
inactive: 1 nM 5.1% | 8.33 nM 3.61% | 100 nM 3.88% | 833.33 nM 0.72% | 10000 nM -4.49%

COc1cnc(NS(=O)(=O)c2ccc(N)cc2)nc1 [sulfameter]
inactive: 1 nM -0.38% | 8.33 nM 1.1% | 100 nM 0.11% | 833.33 nM 0.46% | 10000 nM 2.89%

CC[C@H](CC#N)OC(=O)N[C@@H](C)c1cccc(NC(=O)Nc2ccc(-c3cnco3)c(OC)c2)c1
inactive: 1 nM 0.48% | 8.33 nM 4.56% | 100 nM 0.06% | 833.33 nM 10.2% | 10000 nM 13.2%

O=C1c2ccccc2S(=O)(=O)N1CCCCN1CCN(c2ncccn2)CC1 [ipsapirone]
inactive: 1 nM 4.62% | 8.33 nM 2.92% | 100 nM -3.31% | 833.33 nM 1.74% | 10000 nM 0.15%
